The test system of the experiment is HL-1. The experiment can be described thus: cardiomyocyte survival under oxidative or metabolic stress – cell-based, panel, H9c2 and HL-1, ATP luminescence, set 2, SAR follow-up (AID 651871).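 Further: cells exposed to stressor for 2 h before ATP readout; reference of the scale not given here.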 The settings on record: H9c2/HL-1 cardiomyocytes, 2-deoxyglucose stress, with 2-deoxyglucose, run 8, at 79 µM (top of the series).
With `COc1ccc2c(c1OC)C(=O)N1c3ccccc3C(=O)N(Cc3cccc(Cl)c3Cl)C21` (stereo not drawn), the activity (protection/inhibition) is -9.25%.
As for `CCOC(=O)c1cccc(NC(=O)CNC(=O)c2cc(-c3cc(OC)c(OC)c(OC)c3)nc3ccccc23)c1`, the activity (protection/inhibition) turned out to be 74.3%.
The figure for `COc1ccc2nc(-c3cc(OC)c(OC)c(OC)c3)cc(C(=O)NCC(=O)Nc3ccc(C(C)=O)cc3)c2c1` is 97.2%.

The record behind these values is PubChem BioAssay AID651871 (Sanford-Burnham Center for Chemical Genomics, 2012).
